The full list was thinned out, with hits kept by preference.
ALOX12 inh – inhibitors of human 12S-lipoxygenase ALOX12. P18054. purified 12hLO, xylenol orange hydroperoxide absorbance. Potency, µM (titrated, usually from 108 µM), hits mostly inhibitors. hit rate 1.1% among 580,000. AID 1671190
Target sequence (P18054 whole entry, looked up): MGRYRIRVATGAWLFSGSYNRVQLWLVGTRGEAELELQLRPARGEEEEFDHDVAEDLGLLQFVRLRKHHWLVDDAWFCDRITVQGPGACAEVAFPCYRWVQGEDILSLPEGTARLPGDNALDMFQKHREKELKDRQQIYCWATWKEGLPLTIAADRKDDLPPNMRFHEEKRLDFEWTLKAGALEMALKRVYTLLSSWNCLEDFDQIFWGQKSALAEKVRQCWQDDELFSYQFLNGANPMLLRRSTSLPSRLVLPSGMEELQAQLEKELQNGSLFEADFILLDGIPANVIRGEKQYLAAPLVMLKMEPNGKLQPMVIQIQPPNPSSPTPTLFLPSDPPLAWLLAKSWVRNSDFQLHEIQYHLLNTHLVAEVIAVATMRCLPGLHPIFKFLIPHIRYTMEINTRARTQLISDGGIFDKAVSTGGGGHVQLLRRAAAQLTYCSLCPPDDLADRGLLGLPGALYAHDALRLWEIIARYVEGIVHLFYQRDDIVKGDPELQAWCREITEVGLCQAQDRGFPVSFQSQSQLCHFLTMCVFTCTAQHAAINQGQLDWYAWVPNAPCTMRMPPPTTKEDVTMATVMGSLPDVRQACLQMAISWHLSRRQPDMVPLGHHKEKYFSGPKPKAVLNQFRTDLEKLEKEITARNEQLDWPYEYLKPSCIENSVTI
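Purified human 12hLO at 150 nM in 25 mM Hepes, 0.01% Triton X-100, pH 7.0, preincubated 15 min at room temperature with compound. Reaction started with 40 uM arachidonic acid, 30 min at room temperature. Hydroperoxide measured by Fe-xylenol orange, 573/405 nm absorbance ratio.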
IL-1B inflam inh – blocks inflammasome-driven IL-1 beta release | activity change, % at 57.5 µM | hit rate 4.7% among 360,000 | THP-1 LPS/ATP IL-1B secretion, AlphaLISA, 16 h; active compounds read low; in the data active = activity change below about -50%; inconclusive = mostly about -30% to -49%
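THP-1 cells pretreated 1 hr with compounds (up to 57.5 uM final), then stimulated with LPS (250 ng/mL final) plus ATP (1.25 mM final); secreted IL-1B measured by AlphaLISA after 16 hr, decreased signal indicating inhibition.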
HT1080 IDH1KD tx – kills HT-1080 cells with IDH1 knockdown; HT-1080 IDH1 knockdown viability, ATP luminescence, 48 h; Potency, µM (titrated, usually from 46.1 µM), hits mostly cytotoxic; hit rate 2% among 360,000; AID 686971
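Assay cells: HT-1080 with IDH1 knockdown, 750 per well, RPMI/5% FBS. Exposure: 48 h at 37 °C following 2 h pre-incubation. Read: CellTiter-Glo luminescence; fitted concentration-response, curve class assigned.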
DT40 TDP1 CPT – growth inhibition of DT40 Tdp1-/-;hTDP1 cells with camptothecin (screen for TDP1 inhibitors); AID 686979; chicken DT40 Tdp1-/-;hTDP1 cells + 20 nM CPT, ATP luminescence, 48 h; hit rate 12% among 420,000; Potency, µM (titrated, usually from 46.2 µM), actives largely listed as inhibitors; also: nearly all actives have a fitted effect of over 55% in size
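Cell growth measured by CellTiter-Glo luminescence after a minimum 48 h, 37 C compound exposure with 20 nM CPT in Tdp1-knockout DT40 cells stably expressing hTDP1, seeded 400/well; qHTS titration format.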
HT1080NT lethal – kills 2HG-producing HT-1080-NT fibrosarcoma cells; Potency, µM (highest dose often 46.1 µM), most hits filed as cytotoxic; hit rate 1.6% among 360,000; AID 686970; HT-1080-NT fibrosarcoma viability, CellTiter-Glo ATP luminescence, 48 h;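 also: NT is the 2HG producing partner of a matched IDH1 knockdown line; nearly all actives have a fitted effect of over 55% in size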
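750 cells/well, RPMI + 5% FBS; 2 h settle, compound pin-transfer, 48 h at 37 degrees C. CellTiter-Glo 10 min RT, luminescence. Normalized to DMSO and media-only wells.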
TDP1 cell noCPT – qHTS for Inhibitors of human tyrosyl-DNA phosphodiesterase 1 (TDP1): qHTS in cells in absence of CPT; DT40 Tdp1-/- hTDP1 cells, no CPT, ATP luminescence, 48 h; Potency, µM (top dose mostly 46.2 µM), hits mostly inhibitors; hit rate 15% among 420,000; also: nearly all actives have a fitted effect of over 55% in size
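No-CPT arm: Tdp1-/-;hTDP1 DT40 cells (400/well) plus compounds, incubated ≥48 hr at 37 °C. Readout CellTiter-Glo luminescence.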
A number is an active result; n = inactive; u = inconclusive; x = not tested or not shown; [ ] = another dose, or the depositor's remark. Unless noted, calls follow the shape of the dose curve; as a rule, active = well fitted curve in the direction sought with a large enough effect; inconclusive = small, poorly fitted or top-dose-only effect, or another doubt; inactive = no such curve, though single readings can be large; an effect the other way counts as inactive or inconclusive.

SMILES	ALOX12 inh	IL-1B inflam inh	HT1080 IDH1KD tx	DT40 TDP1 CPT	HT1080NT lethal	TDP1 cell noCPT
N#C/C(=C/c1cccc(O)c1)c1nc2ccccc2[nH]1	n	x	x	x	x	x
COc1cccc2sc(N(CCN(C)C)C(=O)c3ccc(S(=O)(=O)N4CCCC4)cc3)nc12	u	n	n	n	n	u
CCCC(=O)NCC1(N(C)C)CCCCC1	n	x	x	n	x	u
O=C1CCC2(CCN(C(=O)C3CCc4ccccc43)CC2)CN1CCO (stereo unspecified)	n	x	x	x	x	x
O=C(NCC1CCN(Cc2ccc(F)cc2)CC1)c1cc2ccc3cccnc3c2[nH]1	n	x	x	16µM	x	21µM
O=C(c1ccco1)N1CCN(Cc2cccc(F)c2)CC1	n	u	n	n	n	n
CCC/C=C/c1ccc(CN2C(CC(C)C)C(=O)N(Cc3cn(CCOCOC)nn3)CCS2(=O)=O)cc1 (stereo unspecified)	n	n	n	n	n	n
CC1(C)OC(=O)C2=C(C[C@@H](C3CC3)O[C@@H]2C2CC2)O1	n	n	n	n	n	n
O=C(Nc1ccc2c(c1)OCCO2)N1CCC(Cc2nc(-c3ccncc3)n[nH]2)CC1	n	x	x	x	x	x
O=S(=O)(c1ccc(NC(=S)N2CCN(c3ccccc3F)CC2)cc1)N1CCOCC1	n	u	n	u	n	18µM
CC(C)CC(=O)Nc1ncc([N+](=O)[O-])s1	u	n	n	n	n	u
CCOc1ccc(C(=O)N2CCC(c3nc(-c4ccc(S(=O)(=O)N5CCCC5)cc4)no3)CC2)cc1	n	x	x	20.6µM	x	23.1µM
COc1ccc(N(Cc2cc3ccccc3[nH]c2=O)C(=O)c2cccc(Cl)c2)cc1	n	x	x	16µM	x	23µM
Cc1nnc(N2CCC(C(=O)NCCc3ccccc3)CC2)c2nn(-c3ccc(Cl)cc3)c(C)c12	n	x	x	14.6µM	x	20.6µM
O[C@@H]1C[C@@H](c2nnc3n2CCN(CC2CC2)C3)N(Cc2cccnc2)C1	n	x	x	x	x	x
COC[C@@H]1CN(C(=O)c2ncoc2-c2cccc(C)c2)C[C@H]1C(N)=O	n	x	x	x	x	x
Cc1c(C(c2ccc(F)cc2)c2c(C)n(C)n(-c3ccccc3)c2=O)c(=O)n(-c2ccccc2)n1C	n	n	n	n	n	n
Fc1ccccc1C1CC(c2ccco2)=Nc2ccccc2S1 (stereo unspecified)	n	n	n	u	n	13µM
COc1ccc(NC(=O)c2sc3nc(N4CCCC4)c4c(c3c2N)CC(C)(C)OC4)c(OC)c1	n	u	n	u	n	n
O=C(NC1CCCCC1)c1ccc(CSc2nc3ccncc3n2Cc2ccccc2F)cc1	n	x	x	u	x	u
O=C(/C=C/c1ccc(Cl)cc1Cl)Nc1cccc(S(=O)(=O)NC2=NCCCCC2)c1	n	-68.7	u	n	n	u
NS(=O)(=O)c1ccc(NCc2ccccc2OCc2ccc(F)cc2)cc1	n	n	n	u	n	18.4µM
O=C(CCc1nc2ccccc2[nH]1)N1CCC(c2noc(-c3ccncc3)n2)C1 (stereo unspecified)	n	x	x	x	x	x
CSC1=C(C#N)C(c2ccccc2Cl)C2=C(N1)c1ccccc1C2=O (stereo unspecified)	n	-97.9	n	23.1µM	n	18.4µM
O=C(NCc1cccnc1)c1ccc(CN2C(=O)CCn3nccc32)cc1	n	x	x	x	x	x
SMILES	ALOX12 inh	IL-1B inflam inh	HT1080 IDH1KD tx	DT40 TDP1 CPT	HT1080NT lethal	TDP1 cell noCPT
CNC(=S)Nc1ccc(Cc2ccncc2)cc1	u	n	n	n	n	n
COc1cc(OC)cc(C2=Cc3ccc(OC)cc3C(CC(C)=O)N2c2ccc(-c3cncnc3)cc2)c1 (stereo unspecified)	n	n	n	8.2µM	n	u
OCCOCCn1c(-c2ccccc2)nc(=S)c2c1CCCC2	40µM	n	n	n	n	n
COc1ccc(Cl)cc1S(=O)(=O)Nc1c(NC2CCCC2)c2ccccc2oc1=O	n	x	x	x	x	x
CN(C)S(=O)(=O)c1cccc(NC(=O)CSc2ncnc3ccccc23)c1	n	-100	n	21µM	n	18µM
O=C1C=C(c2cccc(O)c2)CCC1	n	n	n	n	n	n

Screening data from PubChem BioAssay.
